Measured values taken from PubChem BioAssay (NCATS).
Inconclusive results are not listed. Calls of active or inactive are those of the source. Calls follow the shape of the dose curve; as a rule, active = well fitted curve in the direction sought with a large enough effect; inconclusive = small, poorly fitted or top-dose-only effect, or another doubt; inactive = no such curve, though single readings can be large; an effect the other way counts as inactive or inconclusive.

What was measured:
NIH3T3 [1] = experiment: Cytotoxic Profiling of Annotated Libraries Using Quantitative High-Throughput Screening (AID 1296008); conditions: Five cell lines viability, CellTiter-Glo ATP luminescence, 48-72 h; max response: stronger effect = lower value; also: nearly all actives have a fitted effect of over 60% in size
Outline: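 Cytotoxicity was measured as CellTiter-Glo ATP luminescence, read after 10 min at room temperature. Compound treatment of the cells lasted 48 or 72 hr at 37 degrees Celsius in a qHTS format.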

MCC-13 = experiment: qHTS assay to identify novel small-molecules to repurpose for Merkel cell carcinoma treatment (AID 1296009); conditions: MCC and control cell lines, CellTiter-Glo viability, 72 h; series mostly up to 46 µM; also: nearly all actives have a fitted effect of over 60% in size
Outline: (§1)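 Cell viability, measured as CellTiter-Glo luminescence, was normalized between DMSO and no-cell wells. The cells had been exposed to 8- or 11-point compound dilutions for 72 hr at 37 degree celsius.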

MCC-26 = experiment: as above; conditions: MCC and control cell lines, CellTiter-Glo viability, 72 h; series mostly up to 46 µM
Outline: as §1

C33A = experiment: Primary qHTS to identify gynecologic anti-cancer compounds using libraries of approved drugs and bioactive compounds (AID 1345084); conditions: Gynecologic cancer cell panel viability, ATPlite luminescence, 48 h; series mostly up to 57.5 µM; also: nearly all actives have a fitted effect of over 55% in size
Outline: (§2)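 Cells, 1,000 per well, plated 16 h, then exposed 48 h at 37 C to compounds. Viability by ATPlite luminescence after 15 min at room temperature.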

CAOV3 = experiment: as above; conditions: Gynecologic cancer cell panel viability, ATPlite luminescence, 48 h; series mostly up to 57.5 µM
Outline: as §2

CASKI = experiment: as above; conditions: Gynecologic cancer cell panel viability, ATPlite luminescence, 48 h; series mostly up to 57.5 µM
Outline: as §2

Es-2 = experiment: as above; conditions: Gynecologic cancer cell panel viability, ATPlite luminescence, 48 h; series mostly up to 57.5 µM
Outline: as §2

HeLa = experiment: as above; conditions: Gynecologic cancer cell panel viability, ATPlite luminescence, 48 h; series mostly up to 57.5 µM
Outline: as §2

Hek293T = experiment: as above; conditions: Gynecologic cancer cell panel viability, ATPlite luminescence, 48 h, control line for the selectivity index; series mostly up to 57.5 µM
Outline: as §2

JEG-3 = experiment: as above; conditions: Gynecologic cancer cell panel viability, ATPlite luminescence, 48 h; series mostly up to 57.5 µM
Outline: as §2

OV90 = experiment: as above; conditions: Gynecologic cancer cell panel viability, ATPlite luminescence, 48 h; series mostly up to 57.5 µM
Outline: as §2

PA-1 = experiment: as above; conditions: Gynecologic cancer cell panel viability, ATPlite luminescence, 48 h; series mostly up to 57.5 µM
Outline: as §2

SKOV3 = experiment: as above; conditions: Gynecologic cancer cell panel viability, ATPlite luminescence, 48 h; series mostly up to 57.5 µM
Outline: as §2

NIH3T3 [2] = experiment: qHTS assay to identify novel small-molecules to repurpose for Merkel cell carcinoma treatment (AID 1296009); conditions: MCC and control cell lines, CellTiter-Glo viability, 72 h; at 44.8 µM (top of the series) unless noted; also: nearly all actives have a fitted effect of over 60% in size
Outline: as §1

UISO = experiment: as above; conditions: MCC and control cell lines, CellTiter-Glo viability, 72 h; series mostly up to 46 µM
Outline: as §1

WaGa = experiment: as above; conditions: MCC and control cell lines, CellTiter-Glo viability, 72 h; series mostly up to 46 µM
Outline: as §1

HACAT = experiment: as above; conditions: MCC and control cell lines, CellTiter-Glo viability, 72 h; at 44.8 µM (top of the series) unless noted
Outline: as §1

MKL-1 = experiment: as above; conditions: MCC and control cell lines, CellTiter-Glo viability, 72 h; series mostly up to 46 µM
Outline: as §1

MKL-2 = experiment: as above; conditions: MCC and control cell lines, CellTiter-Glo viability, 72 h; series mostly up to 46 µM
Outline: as §1
% is scaled to controls: 0 for no effect and ±100 for the full control effect; potency is read from the fitted curve at half-maximal effect.

CN(C)[C@@H]1C(=O)C(C(N)=O)=C(O)[C@@]2(O)C(=O)C3=C(O)c4c(O)cccc4C[C@H]3C[C@@H]12
inactive: max response (NIH3T3 [1]) 1.19% | Potency (MCC-13) | Potency (MCC-26) | Potency (C33A) | Potency (CAOV3) | Potency (CASKI) | Potency (Es-2) | Potency (HeLa) | Potency (Hek293T) | Potency (JEG-3) | Potency (OV90) | Potency (PA-1) | Potency (SKOV3)

CCOC(=O)Cn1cccc1-c1nc(-c2ccc(OC)cc2)c(-c2ccc(OC)cc2)s1
inactive: outcome (NIH3T3 [1]) | Potency (MCC-13) | Potency (MCC-26) | outcome (NIH3T3 [2]) | Potency (UISO) | Potency (WaGa) | Potency (C33A) | Potency (CAOV3) | Potency (CASKI) | Potency (Es-2) | Potency (HeLa) | Potency (Hek293T) | Potency (JEG-3) | Potency (OV90) | Potency (PA-1) | Potency (SKOV3)

O=[N+]([O-])c1nccn1CO[C@@H](CO)[C@H](O)CO
inactive: outcome (HACAT) | Potency (MCC-13) | Potency (MCC-26) | Potency (MKL-1) | Potency (MKL-2) | Potency (UISO) | Potency (WaGa) | Potency (C33A) | Potency (CAOV3) | Potency (CASKI) | Potency (Es-2) | Potency (HeLa) | Potency (Hek293T) | Potency (JEG-3) | Potency (OV90) | Potency (PA-1) | Potency (SKOV3)

CCCCCCCCCCCC[N+](C)(C)Cc1ccccc1
active: Potency (NIH3T3 [1]) 6.68 µM | Potency (MCC-26) 23.7 µM | Potency (MKL-1) 1.06 µM | Potency (MKL-2) 0.0944 µM | Potency (UISO) 1.19 µM | Potency (WaGa) 1.88 µM | Potency (C33A) 2.51 µM | Potency (CAOV3) 5.62 µM | Potency (CASKI) 2.24 µM | Potency (Es-2) 7.94 µM | Potency (HeLa) 10 µM | Potency (Hek293T) 15.8 µM | Potency (OV90) 14.1 µM | Potency (PA-1) 8.91 µM | Potency (SKOV3) 3.16 µM

COC(=O)C1=CO[C@@H](O)[C@@H]2C(CO)=CC[C@H]12
inactive: max response (NIH3T3 [1]) -14.6% | Potency (C33A) | Potency (CASKI) | Potency (Es-2) | Potency (HeLa) | Potency (Hek293T) | Potency (JEG-3) | Potency (OV90) | Potency (PA-1) | Potency (SKOV3)

CC(=O)[C@@]1(O)CC[C@H]2[C@@H]3C[C@H](C)C4=CC(=O)CC[C@]4(C)[C@H]3CC[C@@]21C
inactive: Potency (MCC-13) | Potency (MCC-26) | Potency (MKL-1) | Potency (UISO) | Potency (WaGa) | Potency (C33A) | Potency (CAOV3) | Potency (CASKI) | Potency (Es-2) | Potency (HeLa) | Potency (Hek293T) | Potency (JEG-3) | Potency (OV90) | Potency (PA-1) | Potency (SKOV3)

CN(C)c1cc2c(Nc3ccc4c(cnn4Cc4ccccc4)c3)ncnc2cn1
inactive: max response (NIH3T3 [1]) -15.7% | Potency (C33A) | Potency (CAOV3) | Potency (CASKI) | Potency (Es-2) | Potency (HeLa) | Potency (Hek293T) | Potency (JEG-3) | Potency (OV90) | Potency (SKOV3)

COc1ccc(-n2nc(CCC(=O)N(C)O)cc2-c2ccc(Cl)cc2)cc1
active: Potency (MKL-2) 21.1 µM | Potency (SKOV3) 31.6 µM
inactive: outcome (HACAT) | Potency (MCC-26) | Potency (C33A) | Potency (CAOV3) | Potency (CASKI) | Potency (HeLa) | Potency (Hek293T)

Cc1nn(-c2ccccc2)c(C)c1/C=N/N1CCN(Cc2ccccc2)CC1
inactive: max response (NIH3T3 [1]) 3.85% | Potency (C33A) | Potency (CAOV3) | Potency (CASKI) | Potency (Es-2) | Potency (HeLa) | Potency (Hek293T) | Potency (JEG-3) | Potency (OV90) | Potency (PA-1) | Potency (SKOV3)

Brc1ccc([C@H]2CN3CCSC3=N2)cc1
inactive: outcome (NIH3T3 [1]) | outcome (NIH3T3 [2]) | Potency (C33A) | Potency (CAOV3) | Potency (CASKI) | Potency (Es-2) | Potency (HeLa) | Potency (Hek293T) | Potency (JEG-3) | Potency (OV90) | Potency (PA-1) | Potency (SKOV3)

Cc1nc(N)nc(N)c1-c1ccc(Cl)c(Cl)c1
inactive: Potency (MCC-26) | Potency (MKL-2) | Potency (CAOV3) | Potency (SKOV3)
active: Potency (NIH3T3 [1]) 0.841 µM | Potency (C33A) 0.447 µM | Potency (CASKI) 1.41 µM | Potency (Es-2) 1 µM | Potency (HeLa) 11.2 µM | Potency (Hek293T) 1.58 µM | Potency (JEG-3) 11.2 µM | Potency (OV90) 0.891 µM | Potency (PA-1) 3.16 µM

CC(=O)Nc1ccn(C2COC(COC(=O)c3ccccc3)O2)c(=O)n1 (stereo unspecified)
inactive: Potency (MCC-13) | Potency (MCC-26) | Potency (MKL-1) | Potency (MKL-2) | Potency (C33A) | Potency (CASKI) | Potency (HeLa) | Potency (Hek293T) | Potency (JEG-3) | Potency (PA-1) | Potency (SKOV3)

CCOC(=O)N1CCC(Nc2ccc(Cl)cc2N)CC1
inactive: Potency (MCC-13) | Potency (MCC-26) | Potency (WaGa) | Potency (C33A) | Potency (CAOV3) | Potency (CASKI) | Potency (Es-2) | Potency (HeLa) | Potency (Hek293T) | Potency (JEG-3) | Potency (SKOV3)
active: Potency (MKL-1) 21.1 µM | Potency (MKL-2) 26.6 µM

CC(C)OC(=O)c1cc2c(OCC(O)CNC(C)(C)C)cccc2[nH]1 (stereo unspecified)
inactive: Potency (MCC-13) | Potency (MCC-26) | Potency (MKL-1) | Potency (MKL-2) | Potency (UISO) | Potency (WaGa) | Potency (C33A) | Potency (CASKI) | Potency (Es-2) | Potency (JEG-3) | Potency (PA-1)
